Values joined by “and” are separate entries in the source; they are usually repeats but may differ in a detail not shown here. Equal values may be shown once. Inconclusive results are not listed. A call without a number means that no potency is given here. Active and inactive are the calls of the source. Unless noted, calls come from the whole dose curve; as a rule, active = well fitted curve in the direction sought with a large enough effect in the repeat runs; inconclusive = weak or mixed curves; inactive = no such curve, though single readings can be large; an effect the other way counts as inactive or inconclusive.
Experiments:
[1] = qHTS assay to identify small molecule antagonists of the retinoic acid receptor (RAR) signaling pathway (AID 1159552; note: nearly all actives have a fitted effect of over 50% in size; note: potency is the fitted concentration of half-maximal effect)
Summary of the method: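 Luminescent RARE reporter read-out in C3RL4 cells: 6 hr co-treatment at 37 C of test compounds with retinol at 1 uM final. Cells plated overnight beforehand; luciferase reagent incubated 30 min at room temperature before reading.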

[2] = qHTS assay to identify small molecule agonists of the retinoic acid receptor (RAR) signaling pathway (AID 1159553); note: potency is the fitted concentration of half-maximal effect
Summary of the method: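 Reporter readout comes from luciferase under RARE control in C3RL4 cells; compound exposure lasts 6 hr at 37 C in 5% CO2, and luminescence is recorded following a 30 min room-temperature incubation with reagent.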

[3] = qHTS assay to identify small molecule antagonists of the estrogen related receptor (ERR) signaling pathway from Tox21 library - cell viability counter screen (AID 1224834); note: nearly all actives have a fitted effect of over 30% in size; note: potency is the fitted concentration of half-maximal effect
Summary of the method: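 After 17.5 h of compound exposure at 37 C, ERR cells are incubated with CellTiter-Fluor for 30 min and fluorescence intensity serves as the viability measure.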

[4] = biological target: Luciferin 4-monooxygenase (Photinus pyralis) (UniProt P08659); assay: qHTS assay to identify small molecule inhibitors of firefly luciferase (AID 1224835); note: nearly all actives have a fitted effect of over 25% in size; note: potency is the fitted concentration of half-maximal effect
Summary of the method: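 Quantitative HTS format; KM concentrations of both substrates. Purified P. pyralis FLuc activity quantified from luminescence images.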

[5] = qHTS assay to identify small molecule agonists of the constitutive androstane receptor (CAR) signaling pathway - cell viability counter screen (AID 1224836); note: series mostly up to about 92 µM; nearly all actives have a fitted effect of over 45% in size
Summary of the method: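 Cell viability multiplexed with the CAR agonist screen: CellTiter-Fluor fluorescence after 23 hr at 37 C. HepG2-CYP2B6-hCAR cells got compounds at 15 concentrations with PK11195 at 0.75 uM final.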

[6] = qHTS assay to identify small molecule antagonists of the constitutive androstane receptor (CAR) signaling pathway - cell viability counter screen (AID 1224837); note: series mostly up to about 92 µM; nearly all actives have a fitted effect of over 45% in size
Summary of the method: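 Counter screen run in HepG2-CYP2B6-hCAR cells: 4 hr settle, compound titration (15 concentrations) with 50 nM CITCO, 23 hr at 37 C/5% CO2, CellTiter-Fluor fluorescence.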

[7] = biological target: Nuclear receptor subfamily 1 group I member 3 (Homo sapiens) (UniProt Q14994); assay: qHTS assay to identify small molecule antagonists of the constitutive androstane receptor (CAR) signaling pathway (AID 1224838);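 note: HepG2 cells stably expressing hCAR with CYP2B6 luciferase reporter stimulated by CITCO; nearly all actives have a fitted effect of over 40% in size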
Summary of the method: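 Cell line: HepG2 double-stable for hCAR and CYP2B6-2.2kb reporter. Agonist: CITCO, 50 nM final. Compounds: 15 concentrations, 24 h, 37 C. Detection: ONE-Glo luminescence.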

[8] = biological target: Nuclear receptor subfamily 1 group I member 3 (Homo sapiens) (UniProt Q14994); assay: qHTS assay to identify small molecule agonists of the constitutive androstane receptor (CAR) signaling pathway (AID 1224839); note: nearly all actives have a fitted effect of over 15% in size; note: potency is the fitted concentration of half-maximal effect
Summary of the method: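 Luminescent ONE-Glo read-out after 24 hr, 37 C exposure of double-stable HepG2-CYP2B6-hCAR reporter cells to a 15-point compound series, in the presence of 0.75 uM PK11195 (final).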

[9] = qHTS assay to identify small molecule antagonists of the estrogen related receptor signaling pathway with the pleiotropic PPARgamma coactivator (PGC) from Tox21 10K library - cell viability counter screen (AID 1224840; active = well fitted cell-killing curve with a large enough effect in the repeat runs, not every such curve was filed as active; note: nearly all actives have a fitted effect of over 40% in size)
Summary of the method: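 Following seeding of 2,000 PGC/ERR cells/well and 6 hours' incubation, test compounds were delivered in DMSO. The plates then sat 17.5 hours at 37 C before a fluorogenic live-cell protease reagent (CellTiter-Fluor) was read after 30 min.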

[10] = qHTS assay to identify small molecule antagonists of the estrogen related receptor signaling pathway with the pleiotropic PPARgamma coactivator (PGC) from Tox21 10K library (AID 1224841; call rule not given here; note: actives are mostly falling curves and most rising ones were filed inactive; nearly all actives have a fitted effect of over 50% in size; note: potency is the fitted concentration of half-maximal effect)
Summary of the method: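 qHTS antagonist format: PGC/ERR cells, 2k/well, compound in DMSO by pin transfer after 6 h attachment, 18 h treatment at 37 C, One-Glo luminescence read at 30 min.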

[11] = qHTS assay to identify small molecule agonists of the estrogen related receptor signaling pathway with the pleiotropic PPARgamma coactivator (PGC) from Tox21 10K library (AID 1224842); note: nearly all actives have a fitted effect of over 15% in size
Summary of the method: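 PGC/ERR reporter cells (NTP line) were seeded 2,000 per well, rested 6 h at 37 C/5% CO2, then pin-dosed with compounds in DMSO for 18 h at 37 C; luciferase read by One-Glo luminescence after 30 min at room temperature.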

[12] = biological target: Thyrotropin receptor (Homo sapiens) (UniProt P16473); assay: qHTS assay to identify small molecule agonists of the thyroid stimulating hormone receptor (TSHR) signaling pathway (AID 1224843; calls by dose curve; note: nearly all actives have a fitted effect of over 45% in size; note: potency is the fitted concentration of half-maximal effect)
Summary of the method: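 Cell line HEK293 with TSHR; density 800/well. Exposure 30 min RT. Readout HTRF cAMP (cAMP-d2/anti-cAMP-cryptate), 1 h RT before reading.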

[13] = qHTS assay to identify small molecule agonists of the hypoxia (HIF-1) signaling pathway - cell viability counter screen (AID 1224844; calls by dose curve; note: nearly all actives have a fitted effect of over 50% in size)
Summary of the method: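 Cells (HRE-bla ME-180, 2,000 per well) sat 5 hrs at 37C, got compound for 17 hrs, were read for CCF4-AM FRET, and were finally lysed with CellTiter-Glo for a 30 min room-temperature luminescence read.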

[14] = qHTS assay to identify small molecule antagonists of the retinoid acid receptor (RAR) signaling pathway - cell viability counter screen (AID 1159551); note: nearly all actives have a fitted effect of over 35% in size
Summary of the method: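 Retinol-stimulated (1 uM final) C3RL4 cells, compound 6 h, 37 C; readout CellTiter-Glo luminescence (ATP) after 30 min RT incubation.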

Chain of Luciferin 4-monooxygenase (Photinus pyralis) (P08659 whole entry, looked up): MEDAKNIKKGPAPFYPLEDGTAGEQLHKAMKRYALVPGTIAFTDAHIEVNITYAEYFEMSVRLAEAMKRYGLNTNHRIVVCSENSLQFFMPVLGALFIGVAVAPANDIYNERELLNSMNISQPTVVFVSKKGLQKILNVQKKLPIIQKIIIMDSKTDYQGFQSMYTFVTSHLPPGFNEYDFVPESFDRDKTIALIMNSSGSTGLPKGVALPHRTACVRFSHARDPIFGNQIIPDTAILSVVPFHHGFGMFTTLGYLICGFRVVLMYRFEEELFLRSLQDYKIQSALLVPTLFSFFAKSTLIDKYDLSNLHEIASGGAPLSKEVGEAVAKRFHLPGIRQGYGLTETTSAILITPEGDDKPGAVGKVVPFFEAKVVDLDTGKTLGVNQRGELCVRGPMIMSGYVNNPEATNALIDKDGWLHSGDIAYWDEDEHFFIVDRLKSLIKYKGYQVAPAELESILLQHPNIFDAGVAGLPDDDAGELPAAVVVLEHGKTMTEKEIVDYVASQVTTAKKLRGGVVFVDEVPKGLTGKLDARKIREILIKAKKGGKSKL
Chain of Nuclear receptor subfamily 1 group I member 3 (Homo sapiens) (Q14994 whole entry, looked up): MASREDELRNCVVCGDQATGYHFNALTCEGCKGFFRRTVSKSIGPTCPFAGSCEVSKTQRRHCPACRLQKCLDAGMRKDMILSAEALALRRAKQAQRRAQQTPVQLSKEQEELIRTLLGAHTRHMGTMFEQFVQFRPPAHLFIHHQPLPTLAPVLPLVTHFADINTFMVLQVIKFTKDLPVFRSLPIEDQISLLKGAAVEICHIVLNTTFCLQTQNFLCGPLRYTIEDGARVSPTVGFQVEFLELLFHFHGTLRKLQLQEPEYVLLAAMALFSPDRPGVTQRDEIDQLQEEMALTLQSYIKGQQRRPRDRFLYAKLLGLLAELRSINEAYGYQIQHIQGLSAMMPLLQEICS
Chain of Thyrotropin receptor (Homo sapiens) (P16473 whole entry, looked up): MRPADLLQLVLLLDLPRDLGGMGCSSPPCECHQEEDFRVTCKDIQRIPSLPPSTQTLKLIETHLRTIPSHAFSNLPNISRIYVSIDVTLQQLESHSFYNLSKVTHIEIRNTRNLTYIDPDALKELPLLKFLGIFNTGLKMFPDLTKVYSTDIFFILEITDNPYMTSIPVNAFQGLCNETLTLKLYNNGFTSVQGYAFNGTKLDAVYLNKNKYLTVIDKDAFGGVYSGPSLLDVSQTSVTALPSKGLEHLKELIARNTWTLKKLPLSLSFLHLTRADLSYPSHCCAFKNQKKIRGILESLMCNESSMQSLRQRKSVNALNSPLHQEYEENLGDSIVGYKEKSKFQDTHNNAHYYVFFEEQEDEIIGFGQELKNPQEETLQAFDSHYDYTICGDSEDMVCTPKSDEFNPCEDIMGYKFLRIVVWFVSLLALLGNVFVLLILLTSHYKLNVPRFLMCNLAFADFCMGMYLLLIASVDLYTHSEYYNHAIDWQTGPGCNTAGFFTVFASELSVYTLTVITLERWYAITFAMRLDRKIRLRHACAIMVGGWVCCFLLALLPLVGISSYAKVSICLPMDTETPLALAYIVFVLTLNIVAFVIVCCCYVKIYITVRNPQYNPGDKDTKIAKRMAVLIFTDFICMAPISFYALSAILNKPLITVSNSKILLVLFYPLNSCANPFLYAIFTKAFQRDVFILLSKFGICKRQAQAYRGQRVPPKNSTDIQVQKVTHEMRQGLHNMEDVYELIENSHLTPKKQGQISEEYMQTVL

Compound | Potency [1] | Potency [2] | Potency [3] | Potency [4] | Potency [5] | Potency [6] | Potency [7] | Potency [8] | Potency [9] | Potency [10] | Potency [11] | Potency [12] | Potency [13] | Potency [14]
c1ccc2c(c1)sc1ccccc12 | inactive | inactive | inactive | 31.7 µM (active) | inactive | inactive | inactive | inactive | inactive | inactive | inactive | inactive | inactive | 
O=[N+]([O-])c1cc(Cl)c(Cl)cc1Cl |  |  |  | inactive | inactive | inactive | inactive | inactive | inactive | inactive | inactive |  | inactive | inactive
CC(=O)OC(c1ccccc1)C(Cl)(Cl)Cl (configuration not stated) |  |  | inactive | inactive | inactive | inactive |  |  | inactive |  |  | inactive | inactive | inactive
O=C(O)c1ccc(=O)[nH]c1 |  |  | inactive | inactive | inactive | inactive | inactive | inactive | inactive | inactive | inactive | inactive | inactive | inactive
OCC1CO1 (configuration not stated) |  |  | inactive | inactive | inactive | inactive |  |  | inactive |  |  |  | inactive | inactive
O=C(O)C(O)C(O)C(=O)O (configuration not stated) |  |  | inactive | inactive |  |  |  |  | inactive |  |  |  | inactive | inactive
C[Si](Cn1cncn1)(c1ccc(F)cc1)c1ccc(F)cc1 |  |  | 63.1 µM (active) and 48.6 µM (active) | inactive |  | inactive |  |  |  | 39.8 µM (active) and 48.6 µM (active) | inactive | inactive | inactive | inactive
Oc1cccc(Cl)c1 |  |  | inactive | inactive | inactive | inactive |  |  | inactive | inactive | inactive | inactive | inactive | inactive
CCCC(C)(COC(N)=O)COC(=O)NC(C)C (configuration not stated) |  |  | inactive | inactive | inactive | inactive | inactive | inactive | inactive | inactive | inactive | inactive | inactive | inactive
O=C(O)C(Cl)(Cl)Br | inactive | inactive | inactive | inactive | inactive | inactive | inactive | inactive | inactive |  |  | inactive | inactive | 
C[C@]12C=CC3=C4CCC(=O)C=C4CC[C@H]3[C@@H]1CC[C@@H]2O |  |  | inactive | inactive | inactive | inactive | inactive |  | inactive |  |  |  | inactive | inactive
ClCc1ccccc1Cl | inactive | inactive | inactive | inactive | inactive | inactive | inactive | inactive | inactive | inactive | inactive | inactive | inactive | 
O=C=NC1CCCCC1 | inactive | 1.94 µM (active) | inactive | inactive | inactive | inactive | inactive | inactive | inactive | inactive | inactive | inactive | inactive | 
CC(C)OC(=O)Cc1ccccc1 |  |  | inactive | inactive | inactive | inactive |  |  | inactive |  |  | inactive | inactive | inactive
CC(O)CN1CCN(CC(=O)[O-])CCN(CC(=O)[O-])CCN(CC(=O)[O-])CC1.[Gd+3] (configuration not stated) |  |  | inactive | inactive | inactive | inactive |  |  | inactive |  |  | inactive | inactive | inactive
CCC(C)(C)O |  |  | inactive | inactive |  | inactive | inactive | inactive | inactive |  |  | inactive | inactive | inactive
CN1CC[C@]23c4c5ccc(O)c4O[C@H]2[C@@H](O)CC[C@H]3[C@H]1C5 | inactive |  | inactive | inactive | inactive | inactive | inactive | inactive | inactive |  |  |  | inactive | 
COC(=O)Cc1ccccc1 | inactive | inactive | inactive | inactive |  | inactive | inactive | inactive | inactive |  |  |  | inactive | 
CC(C)c1ccc(OP(=O)(Oc2ccc(C(C)C)cc2)Oc2ccc(C(C)C)cc2)cc1 | 54.9 µM (active) | inactive |  | inactive |  | inactive | inactive | 30.9 µM (active) and 27.3 µM (active) and 48.5 µM (active) | inactive |  |  | 13.8 µM (active) and 15.4 µM (active) and 13.7 µM (active) | inactive | 

From PubChem BioAssay (Tox21)
